Laboratory results published in PubChem BioAssay (Tox21).
Results filed as inconclusive are left out. Activity calls are given as the source filed them. Unless noted, calls follow the shape of the dose curve; as a rule, active = well fitted curve in the direction sought with a large enough effect in the repeat runs; inconclusive = weak or mixed curves; inactive = no such curve, though single readings can be large; an effect the other way counts as inactive or inconclusive.

Legend:
[1] = qHTS assay for small molecule agonists of the p53 signaling pathway (AID 651631; calls by dose curve; also: nearly all actives have a fitted effect of over 15% in size)
Procedure, shortened: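 Readout was fluorescence from the LiveBLAzer FRET substrate, applied for 2 h at room temperature after 16 h compound exposure at 37 °C. Cells were the p53RE-bla HCT-116 line, with beta-lactamase driven by p53 response elements.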

[2] = qHTS assay for small molecules that induce genotoxicity in human embryonic kidney cells expressing luciferase-tagged ATAD5 (AID 651632); also: nearly all actives have a fitted effect of over 15% in size; also: potency is read from the fitted curve at half-maximal effect
Procedure, shortened: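 DMSO vehicle served as the control. HEK293T reporter cells, 16 hr at 37C, then 30 min Amplite at room temperature; ATAD5 induction is measured as luciferase activity.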

[3] = qHTS assay for small molecule agonists of the p53 signaling pathway - cell viability (AID 651633; calls by dose curve; also: series mostly up to about 83 µM; nearly all actives have a fitted effect of over 30% in size)
Procedure, shortened: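 Viability counter-read: CellTiter-Glo luminescence (30 min, room temperature) in the same p53RE-bla plates. These plates had been exposed to compounds for 16 h at 37 C.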

[4] = qHTS assay for small molecules that induce genotoxicity in human embryonic kidney cells expressing luciferase-tagged ATAD5 - cell viability (AID 651634; calls by dose curve; also: nearly all actives have a fitted effect of over 25% in size)
Procedure, shortened: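 Here HEK293T cells with the ATAD5 luciferase reporter are incubated with test compounds for 15.5 hr, and cytotoxicity is then gauged by measuring protease activity in live cells using fluorescence.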

[5] = qHTS assay for small molecule disruptors of the mitochondrial membrane potential - cell viability (AID 720634; calls by dose curve;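 also: human HepG2 liver cancer cells; series mostly up to about 83 µM; nearly all actives have a fitted effect of over 20% in size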)
Procedure, shortened: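 Viability of HepG2 cells is scored from ATP content by luminescence; cells are exposed to compound for 1 hr at 37 C and 5% CO2, then dosed with m-MPI dye before the CellTiter-Glo reagent.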

[6] = qHTS assay to test for compound auto fluorescence at 590 nm (red) in HepG2 cells (AID 720674)
Procedure, shortened: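 1 hr compound incubation on HepG2 cells, 37 C, 5% CO2; plate read ex 540 nm / em 590 nm; intensities reported as Rose Bengal sodium equivalents.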

[7] = qHTS assay to test for compound auto fluorescence at 535 nm (green) in HepG2 cells (AID 720675)
[8] = qHTS assay to test for compound auto fluorescence at 460 nm (blue) in HEK293 cells (AID 720678)
Procedure, shortened: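 Auto fluorescence in the blue band was quantified as triamterene equivalency. HEK293 cells were seeded at 2,000/well, dosed after a 4-5 hr attachment, and kept overnight at 37C before the 405/460 nm reading.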

[9] = qHTS assay to test for compound auto fluorescence at 590 nm (red) in HEK293 cells (AID 720679)
Procedure, shortened: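 Autofluorescence equivalency to Rose Bengal sodium, 540/590nm, in HEK293 cells exposed overnight to 23 nL compound per well.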

[10] = qHTS assay to test for compound auto fluorescence at 460 nm (blue) in HEK293 cell free culture (AID 720681)
Procedure, shortened: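 Blue fluorescence (Ex 405/Em 460 nm, triamterene-equivalent) was read immediately after pin transfer of compound or DMSO into medium (DMEM, 10% FBS) without cells.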

[11] = qHTS assay to test for compound auto fluorescence at 535 nm (green) in HEK293 cell free culture (AID 720682)
Procedure, shortened: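 Compounds were pin-transferred into cell-free DMEM with 10% FBS, and green fluorescence was read at excitation 485 nm and emission 535 nm. Intensities were expressed as fluorescein-equivalent values.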

[12] = qHTS assay to test for compound auto fluorescence at 590 nm (red) in HEK293 cell free culture (AID 720683)
Procedure, shortened: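 Red-channel autofluorescence of compounds in culture medium (DMEM, 10% FBS), no cells, measured at 540/590 nm. Rose Bengal sodium is the reference fluorophore for equivalence.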

[13] = qHTS assay to test for compound auto fluorescence at 590 nm (red) in HepG2 cell free culture (AID 720684)
Procedure, shortened: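 Cell-free; medium MEM + 10% FBS; compound or DMSO added by pintool; read Ex 540/Em 590 nm; Rose Bengal sodium as red reference fluorophore.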

[14] = qHTS assay to test for compound auto fluorescence at 460 nm (blue) in HepG2 cell free culture (AID 720685)
Procedure, shortened: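 Cell-free plates of MEM plus 10% FBS received 23 nL compound or DMSO vehicle; blue-channel (405/460 nm) intensity scored against triamterene as reference fluorophore.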

[15] = qHTS assay to test for compound auto fluorescence at 535 nm (green) in HepG2 cell free culture (AID 720686)
[16] = qHTS assay to test for compound auto fluorescence at 460 nm (blue) in HepG2 cells (AID 720687)
Procedure, shortened: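 Blue-channel autofluorescence (Ex/Em 405/460 nm, triamterene-equivalent) was measured after 1 hr compound exposure at 37 C, 5% CO2. Cells were HepG2, plated overnight at 37 C in MEM plus 10% FBS.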

[17] = biological target: Glucocorticoid receptor (Homo sapiens) (UniProt P04150); test: qHTS assay to identify small molecule agonists of the glucocorticoid receptor (GR) signaling pathway (AID 720691; active = well fitted activation curve with a large enough effect in the signal ratio in the repeat runs, not every such curve was filed as active; the % refers to the signal ratio)
Sequence of Glucocorticoid receptor (Homo sapiens) (P04150 whole entry, looked up): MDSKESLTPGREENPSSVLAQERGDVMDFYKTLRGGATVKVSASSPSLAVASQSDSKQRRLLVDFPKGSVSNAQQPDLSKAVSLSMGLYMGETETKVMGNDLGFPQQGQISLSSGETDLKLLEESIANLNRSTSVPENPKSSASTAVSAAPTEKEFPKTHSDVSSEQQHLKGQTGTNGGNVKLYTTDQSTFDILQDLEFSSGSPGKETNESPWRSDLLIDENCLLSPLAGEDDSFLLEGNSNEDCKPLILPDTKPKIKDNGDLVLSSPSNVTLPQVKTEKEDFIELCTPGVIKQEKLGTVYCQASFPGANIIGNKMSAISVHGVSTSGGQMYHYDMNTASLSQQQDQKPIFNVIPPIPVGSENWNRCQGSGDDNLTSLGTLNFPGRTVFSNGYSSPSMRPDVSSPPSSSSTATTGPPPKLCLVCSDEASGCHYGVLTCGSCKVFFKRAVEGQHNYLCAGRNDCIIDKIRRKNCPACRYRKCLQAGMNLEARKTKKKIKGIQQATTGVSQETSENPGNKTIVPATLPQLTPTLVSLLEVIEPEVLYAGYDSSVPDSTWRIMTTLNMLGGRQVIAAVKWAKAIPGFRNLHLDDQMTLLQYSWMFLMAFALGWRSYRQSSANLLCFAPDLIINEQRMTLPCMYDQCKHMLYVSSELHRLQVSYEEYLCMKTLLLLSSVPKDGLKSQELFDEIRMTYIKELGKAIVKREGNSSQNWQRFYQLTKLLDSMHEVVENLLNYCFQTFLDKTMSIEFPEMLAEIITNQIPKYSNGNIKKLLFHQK
Procedure, shortened: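 Compounds in DMSO, alongside positive controls, were added to GR-bla HeLa reporter cells and incubated 18 h at 37 C; GRE-driven beta-lactamase was detected by fluorescence after 2 h with FRET substrate at room temperature.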

[18] = biological target: Glucocorticoid receptor (Homo sapiens) (UniProt P04150); test: qHTS assay to identify small molecule antagonists of the glucocorticoid receptor (GR) signaling pathway (AID 720692; active = well fitted inhibition curve with a large enough effect in the signal ratio in the repeat runs, not every such curve was filed as active; the % refers to the signal ratio)
Procedure, shortened: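 In a 1536-well cell format, compounds were added 4 h after seeding GR-bla HeLa cells, together with dexamethasone at 5 nM final; reporter activity was measured by FRET-substrate fluorescence following 18 h at 37 C.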

[19] = qHTS assay to test for compound auto fluorescence at 535 nm (green) in HEK293 cells (AID 720680)
% is scaled to controls: 0 for no effect and ±100 for the full control effect.

CC(C)(O)c1ccccc1
inactive: Potency [1] | Potency [2] | Potency [3] | Potency [4] | Potency [5] | outcome [6] | outcome [7] | Potency [8] | outcome [9] | Potency [10] | outcome [11] | outcome [12] | outcome [13] | Potency [14] | outcome [15] | Potency [16] | Potency [17] | Potency [18]

N#CCN(CC#N)CCN(CC#N)CC#N
inactive: Potency [1] | Potency [2] | Potency [3] | Potency [4] | Potency [5] | outcome [6] | outcome [7] | Potency [8] | outcome [9] | Potency [10] | outcome [11] | outcome [12] | outcome [13] | Potency [14] | outcome [15] | Potency [17] | Potency [18]

[O-][N+](=Nc1ccccc1)c1ccccc1
inactive: Potency [1] | Potency [2] | Potency [3] | Potency [4] | Potency [5] | outcome [6] | outcome [7] | outcome [9] | outcome [19] | Potency [10] | outcome [11] | outcome [12] | outcome [13] | Potency [14] | outcome [15] | Potency [16] | Potency [17] | Potency [18]

COc1cccc(OC)c1
inactive: Potency [1] | Potency [2] | Potency [3] | Potency [4] | outcome [6] | outcome [7] | Potency [8] | outcome [9] | outcome [19] | Potency [10] | outcome [11] | outcome [12] | outcome [13] | Potency [14] | outcome [15] | Potency [16] | Potency [17] | Potency [18]

c1ccc(SCCSc2ccccc2)cc1
inactive: Potency [1] | Potency [3] | Potency [4] | Potency [5] | outcome [6] | outcome [7] | outcome [9] | outcome [19] | Potency [10] | outcome [11] | outcome [12] | outcome [13] | Potency [14] | outcome [15] | Potency [16]

Cn1ccc2cc3c(cc21)CCN3C(=O)Nc1cccnc1
active: Potency [2] 11.9 µM
inactive: Potency [1] | Potency [3] | Potency [4] | outcome [6] | outcome [7] | outcome [9] | outcome [19] | Potency [10] | outcome [11] | outcome [12] | outcome [13] | Potency [14] | outcome [15] | Potency [16] | Potency [17]

FC(F)(F)C(F)(F)C(F)(F)C(F)(F)C(F)(F)C(F)(F)C(F)(F)C(F)(F)C(F)(F)C(F)(F)F
inactive: activation [1] -5.47% [at 8.3 µM] | activation [2] 3.4% [at 8.08 µM] | activity change, negative = cytotoxicity [3] -19.5% [at 8.08 µM] | activity, negative = cytotoxicity [4] 13.6% [at 8.08 µM] | fluorescence, relative to Rose Bengal [6] 0.158% [at 9.17 µM] | fluorescence, % of fluorescein control [7] -0.0906% [at 9.17 µM] | fluorescence, % of triamterene [8] -0.0034% [at 9.17 µM] | fluorescence, % of fluorescent control [9] -0.155% [at 9.17 µM] | fluorescence, % of fluorescent control [10] -0.0458% [at 9.17 µM] | activity change [11] 0.0023% [at 9.17 µM] | fluorescence, % of fluorescent control [12] -0.0476% [at 9.17 µM] | fluorescence, % of Rose Bengal [13] -0.199% [at 9.17 µM] | fluorescence, % of fluorescent control [14] -0.151% [at 9.17 µM] | fluorescence, % of fluorescein control [15] 0.0369% [at 9.17 µM] | fluorescence, % of fluorescent control [16] 0.105% [at 9.17 µM] | activation [17] -0.303% [at 6.9 µM] | activity change, negative = inhibition [18] -11.7% [at 7.04 µM]

N#CC1(O)CCCCC1
inactive: Potency [1] | Potency [2] | Potency [3] | Potency [4] | outcome [6] | outcome [7] | outcome [9] | outcome [19] | Potency [10] | outcome [11] | outcome [12] | outcome [13] | Potency [14] | outcome [15] | Potency [17]
